Compound activity from PubChem.
Hits are enriched below; roughly 7.7% of the tested compounds scored in any of these assays.
FMDV antiviral: foot and mouth disease virus antiviral activity | FMDV antiviral cell-based qHTS | Potency, µM (doses to about 57.9 µM), hits mostly inhibitors | 1.2% of 410,000 active | AID 1159524; calls by dose curve; tested in HEK293T cells; also: read-out not given here; nearly all actives have a fitted effect of over 45% in size
RE007 growth inh: less growth of the S. pombe RE007 Vpr strain; AID 651644; S. pombe RE007 Vpr strain, BacTiter-Glo ATP luminescence, 24 h; 0.21% of 360,000 active; Potency, µM (series often up to 92.2 µM), actives largely listed as inhibitors; active = well fitted falling curve with a large enough effect; inconclusive = small, poorly fitted or top-dose-only effect; inactive = no such curve, though single readings can be large or run the other way; also: nearly all actives have a fitted effect of over 50% in size
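Fission yeast RE007 carrying one integrated HIV-1 vpr copy, seeded at OD 0.01 in PMG+AL medium with 23 nL pinned compound. Grown 24 h at 30 degrees; viability read by BacTiter-Glo luminescence after 5 min.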
Giardia FBPA inh: inhibitors of Giardia lamblia fructose-1,6-bisphosphate aldolase; A8B2U2; purified Giardia FBPA; Potency, µM (series often up to 59.6 µM), most hits filed as inhibitors; 0.71% of 290,000 active; AID 2451; also: nearly all actives have a fitted effect of over 55% in size
Target sequence (A8B2U2 whole entry, looked up): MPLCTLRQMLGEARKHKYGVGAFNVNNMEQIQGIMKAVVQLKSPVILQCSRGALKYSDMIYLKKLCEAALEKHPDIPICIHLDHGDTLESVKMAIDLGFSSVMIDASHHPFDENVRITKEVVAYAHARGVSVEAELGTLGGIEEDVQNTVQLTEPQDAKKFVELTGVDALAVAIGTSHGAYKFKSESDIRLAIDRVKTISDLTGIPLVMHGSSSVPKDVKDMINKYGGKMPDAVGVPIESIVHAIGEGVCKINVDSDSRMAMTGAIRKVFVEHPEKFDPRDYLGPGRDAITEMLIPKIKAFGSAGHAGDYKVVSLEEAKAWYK
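40 nM FBPA preincubated 10 min at RT with compound (up to 57.5 uM final), then substrate plus GAPDH/TPI/NAD/arsenate coupling and diaphorase/resazurin added. Fluorescence read after 20 min at RT, 525/598 nm.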
Tb PYK inh: T. brucei pyruvate kinase inhibition; Q57TT1; TbPYK enzyme, Kinase-Glo Plus ATP luminescence, 45 min; Potency, µM (titrated, usually from 76.8 µM), hits mostly inhibitors; 0.12% of 410,000 active; AID 624173; also: nearly all actives have a fitted effect of over 50% in size
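TbPYK + substrate in 50 mM TEA pH 7.2, 100 mM KCl, 10 mM MgCl2, 0.05% BSA, 0.01% Tween-20; cpd pinned; ADP 130 uM final; 45 min RT; Kinase-Glo Plus 10 min; luminescence endpoint.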
Sm TGR block: S. mansoni TGR enzyme inhibition; Q962Y6; purified TGR, DTNB reduction, TNB absorbance 405 nm; Potency, µM (series often up to 114 µM), usual class: inhibitors; 3% of 360,000 active; also: nearly all actives have a fitted effect of over 60% in size
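TGR 20 nM + NADPH 100 uM (dispensed conc.), cpd preinc 15 min RT; start with NADPH (500 uM addition) then DTNB (15 mM addition). Kinetic TNB absorbance, 405 nm filter. Four-parameter Hill fit across titration.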
HCMV antiviral: blocks human cytomegalovirus replication. HFF cells, HCMV-luciferase reporter, 72 h; stronger effect = lower value. activity change, negative = inhibition, % at 57.5 µM. 4.5% of 410,000 active. AID 1259415; in the data active = activity change below about -60%; inconclusive = no clear call, values can overlap the other calls; inactive = above about -39%
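Two compound doses tested in HFFs infected with HCMV-luciferase, MOI 1 PFU/cell, 72 h at 37C. Lysate luminescence read with OneGlo; data normalized against buffer-only and 10uM Salinomycin inhibitor controls.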
Hits are given with their value; – = inactive; ? = inconclusive; · = not tested or not shown. Unless noted, calls follow the shape of the dose curve; as a rule, active = well fitted curve in the direction sought with a large enough effect; inconclusive = small, poorly fitted or top-dose-only effect, or another doubt; inactive = no such curve, though single readings can be large; an effect the other way counts as inactive or inconclusive.

SMILES	FMDV antiviral	RE007 growth inh	Giardia FBPA inh	Tb PYK inh	Sm TGR block	HCMV antiviral
CCC1=Nc2cc(C(=O)NC3CCCC3)ccc2Sc2ccc(Br)cc21	–	·	·	–	–	?
Cc1ccc(OCCCCCCN2CCNCC2)c(Br)c1	–	–	·	–	·	-63
Cc1ccccc1CNC(=O)c1ccc2nc(C(C)C)oc2c1	–	·	·	–	–	–
CCc1ccccc1NC(=O)CCn1cccn1	–	·	·	–	–	–
O=C(Nc1ccc(S(=O)(=O)N2CCOCC2)cc1)c1ccc(S(=O)(=O)N2CCOCC2)cc1	–	–	–	–	–	–
Cc1ccc2c(c1)N(C(=O)CCC(=O)N1CCN(c3ccccn3)CC1)CCO2	–	–	–	–	–	–
Cc1nc2ccc(NC(=O)c3cccs3)cc2c(=O)n1Cc1ccc(Cl)cc1	·	–	–	–	–	-98
Fc1ccc(Nc2nc3nonc3nc2Nc2cccc(C(F)(F)F)c2)cc1	?	·	·	–	–	-101
COc1ccc(CCNC(=O)c2ccc(Nc3nc4ccccc4n4nnnc34)cc2)cc1OC	?	·	·	–	–	-114
Cn1c(=O)n(Cc2ccccc2Cl)c2ccccc21	–	–	–	–	–	?
C=CCN1C=C2C(=O)C(C)(OC(=O)C3CCCC3)C(=O)C(c3ccccc3)=C2C=C1CCCC(=O)OC (centres undefined)	–	–	?	–	?	–
CC(=O)Nc1ccc(C#Cc2ccc(NC(C)=O)cc2)cc1	·	–	–	–	–	-72.1
C[C@]12CC[C@H](O)C[C@H]1CC[C@@H]1[C@@H]2CC[C@]2(C)[C@@H](C3=CC(=O)OC3)CC[C@]12O	–	–	·	–	–	-97
OCC1(CCOc2ccccc2)CCN(Cc2cn[nH]c2-c2ccc(F)cc2)CC1	–	–	–	–	–	?
Cc1noc(-c2ccc(NC(C)c3ccccc3)c([N+](=O)[O-])c2)n1 (centres undefined)	–	·	·	–	–	–
Cc1cc(C)c2c(=O)n(CC(=O)Nc3ccc(Br)c(C)c3)sc2n1	–	?	–	8.9µM	–	–
CCOC(=O)c1sc2nc(CC(=O)OC)nc(NCCN(CC)CC)c2c1C	–	–	–	–	–	–
CCSc1n[nH]c(=O)n1C	·	·	·	·	·	–
CC1=C(C(=O)Nc2ccccc2)C(c2ccncc2)n2nc(SCc3ccccc3)nc2N1 (centres undefined)	–	·	·	–	–	–
O=[N+]([O-])C1=CC=C2C(=NC3(CCCCC3)N2O)C1=NCCO	?	–	7.06µM	–	?	–
O=C(Cc1cccs1)N1CCC(c2nc3c(nnn3Cc3ccc(F)cc3)c(=O)[nH]2)CC1	–	–	–	–	–	-95
CN1CC(c2ccccc2)C2(SC(=S)N(Cc3ccco3)C2=O)C12C(=O)Nc1ccccc12 (centres undefined)	?	–	–	–	–	-101.5
COc1ccc(C(C)(O)c2nc(-c3cccc(C(F)(F)F)c3)cs2)cc1 (centres undefined)	–	35µM	·	–	·	-67
COc1ccc(N2CCN(C(=O)CCCC(=O)c3ccccc3)CC2)cc1	–	–	–	–	–	–
Nc1c(C(=O)Nc2ccc(OC(F)(F)F)cc2)sc2nc3c(cc12)N1CCC3CC1	25µM	·	·	–	–	-78
SMILES	FMDV antiviral	RE007 growth inh	Giardia FBPA inh	Tb PYK inh	Sm TGR block	HCMV antiviral
CC(=O)N1CCc2cc(C(=O)CN3CCC(C)CC3)ccc21	–	–	–	–	28.2µM	–
Cc1ccc(S(=O)(=O)c2c(C)nn(-c3ccccc3)c2OC(=O)c2ccco2)cc1	–	–	–	–	35µM	?
COc1ccccc1C1C2=C(CC(C)(C)CC2=O)N(CC(=O)O)C2=C1C(=O)CC(C)(C)C2	–	–	–	–	?	–
Cc1ccc(NC(=O)c2ccc(OCc3c(C)noc3C)cc2)cc1C	32µM	–	·	–	·	?
CN(Cc1ccccc1)C(=O)C1CCN(S(=O)(=O)c2cc([N+](=O)[O-])ccc2Cl)CC1	?	–	–	–	–	–
C[C@H]1O[C@@H](O[C@H]2[C@@H](O)C[C@H](O[C@H]3[C@@H](O)C[C@H](O[C@H]4CC[C@]5(C)C6CC[C@]7(C)[C@@H](C8=CC(=O)OC8)CC[C@]7(O)C6CC[C@@H]5C4)O[C@@H]3C)O[C@@H]2C)C[C@H](O)[C@@H]1O (some centres undefined)	·	·	–	·	·	·
CC1(C)CC(=O)C(CS(=O)(=O)c2ccccc2)=C(O)C1	–	–	·	–	1µM	–
O=C(COC(=O)Cc1ccsc1)NNC(=O)c1ccccc1	–	–	·	–	·	–
CC(=O)N(C)C[C@@H]1OCc2ccccc2-c2c(n(C)c3ccccc23)C(=O)N([C@@H](C)CO)C[C@@H]1C	·	·	·	·	·	–
O=C(NC(=S)Nc1ccc2c(c1)OCO2)c1ccccc1	–	–	–	–	14µM	–
COC(=O)c1cc(=O)n(CCc2ccccc2)c(=Nc2ccc(F)cc2)s1	?	–	–	–	–	–
Cc1ccc(-n2nc3ccc(NC(=S)NC(=O)/C=C/c4ccco4)cc3n2)cc1	–	–	–	–	–	-68
CCN(CC)CCNC(=O)CCc1c(C)nc2c(c(C)nn2-c2ccc(C)c(C)c2)c1C	–	–	–	–	–	-98.0
S=C(NCc1ccco1)Nc1ccc(Oc2ccc(Cl)cc2)cc1	–	–	–	–	–	-60
CC1=NN(c2ccc(C(=O)O)cc2)C(=O)/C1=C\c1ccc(OC(=O)c2cccs2)cc1	–	–	–	?	–	–
COc1ccc(S(=O)(=O)n2nc(OC(C)=O)cc2N(C(C)=O)C(C)=O)cc1	–	–	–	–	22µM	–
Cc1ccc(SCC(c2ccccc2)N2CCN(CCc3ccccc3)CCC2=O)cc1 (centres undefined)	·	·	–	·	·	·
COc1ccc(NC(=O)N2c3ccc(OC)cc3[C@@H](NC(=O)OCc3ccccc3)[C@H](C)[C@H]2c2ccccc2)cc1	·	·	·	·	·	–
Cc1ccc2ncccc2c1NC(=S)NC(=O)c1ccccc1	?	–	?	–	20µM	–
O=C1CN(S(=O)(=O)Cc2ccccc2)C[C@@H]2[C@H](c3ccc(Br)cc3)[C@@H](CO)N12	·	·	·	·	·	–
CCCCn1nnc(N(C(=O)c2cccs2)C(=O)c2cccs2)n1	–	–	–	–	4.5µM	–
Cc1cc(C)c2c(=O)[nH]c(SCC(=O)c3ccc(F)c(C)c3)nc2n1	–	–	–	–	–	-102.6
O=C(c1ccc2c(Cl)c3c(nc2c1)CCCC3)N1CCN(c2cccc(C(F)(F)F)c2)CC1	–	·	·	–	–	–
COc1cc(C2CC(=O)Nc3cc4c(cc32)OCCO4)cc(OC)c1O (centres undefined)	–	·	·	–	–	–
CCOC(=O)C1=C(C)N(c2ccc(OC)cc2)C(=O)/C1=C\c1cccs1	?	–	–	–	–	-61.7
COC(=O)C1=C(c2ccc(-c3ccccc3)c(F)c2)C[C@@H]2CC[C@H]1N2C(=O)N1CCCCC1	?	–	·	–	–	-75.1
Cc1cc(N2CCN(C(=O)c3ccco3)CC2)n2nc(-c3cccc(F)c3)cc2n1	?	–	–	–	?	-63
